Screens: PubChem, several laboratories
NTR1 agonist = agonists of human NTR1, primary screen, imaging, U2OS cells, beta-arrestin-GFP, high content. activation, % at 20 µM. NTR1-U2OS beta-arrestin-GFP spot imaging, agonist mode. Neurotensin receptor type 1 (Homo sapiens), P30989. 330,000 tested, 0.17% active;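 active = activation at or above 40% of the spot to cytoplasm intensity ratio, with at least 20 cells analyzed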;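 also: 0% = DMSO without peptide and 100% = 100 nM NTR1 peptide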
Target sequence (P30989 whole entry, looked up): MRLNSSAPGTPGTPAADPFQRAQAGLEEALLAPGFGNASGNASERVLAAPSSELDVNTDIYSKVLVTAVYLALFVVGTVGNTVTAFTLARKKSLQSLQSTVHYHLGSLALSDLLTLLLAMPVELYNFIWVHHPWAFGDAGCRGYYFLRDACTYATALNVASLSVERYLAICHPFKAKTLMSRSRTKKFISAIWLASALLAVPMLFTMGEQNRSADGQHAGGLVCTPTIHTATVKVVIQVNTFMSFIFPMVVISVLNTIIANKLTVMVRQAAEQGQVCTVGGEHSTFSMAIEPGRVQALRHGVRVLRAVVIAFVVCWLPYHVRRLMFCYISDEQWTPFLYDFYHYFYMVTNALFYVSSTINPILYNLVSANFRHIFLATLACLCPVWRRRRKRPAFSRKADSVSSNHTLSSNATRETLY
Mot1-301 SUMO = yeast Mot1-301 growth rescue at high temperature, primary screen, SUMOylation pathway inhibitor project, S. cerevisiae, ATP luminescence, 38.5C | S. cerevisiae Mot1-301 growth rescue; percent above DMSO median, 100 means doubled | growth rescue, % at 18.8 µM | 320,000 tested, 1% active;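 active = every valid replicate shows activation above 250% relative to neutral control wells; inactive = the rest, any valid replicate at or below 250%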;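 also: OY570 slx delta 5 strain wells were the positive control but not used for scaling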
AI-2 QS modul = Vibrio harveyi AI-2 quorum sensing modulators, primary screen, JMH597 strain, luminescence/OD600 ratio | Vibrio harveyi JMH597 AI-2 luminescence/OD600 ratio, 9 h; stronger effect = lower value; strain lacks LuxN and CqsS sensors; 0 = neutral-control median | activity change, % at 7.5 µM | 300,000 tested, 0.4% active; in the data active = activity change below about -75%, passing the limit was not always enough;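 also: luminescence divided by OD600 gain over 9 h not by final OD600 alone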
Cardio protect = cardioprotection against H2O2-induced cell death, primary screen, uHTS, H9c2 cells, ATPLite luminescence; H9c2 cardiomyocytes, H2O2 injury protection, 2 h; 360,000 tested, 0.63% active; protection from H2O2 cell death, % at 20 µM;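 active = compounds giving at least 50% protection of heart cells from peroxide-induced death in the single-dose screen, raw or plate-pattern-corrected value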;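 also: 0% = DMSO wells with peroxide and 100% = DMSO wells without peroxide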
AHR act = AHR activators, primary screen, cell-based, luminescence, luciferase reporter, human; AHR-responsive luciferase reporter cells; activation, % at 5 µM; 320,000 tested, 2.5% active; Aryl hydrocarbon receptor (Homo sapiens), P35869; in the data active = activation above about 47%;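 also: 0% = vehicle wells and 100% = reference agonist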
NR3A LBD binder = binders of NR3A ligand-binding domain, primary screen, biophysical, differential scanning fluorimetry, uHTS; Glutamate receptor ionotropic, NMDA 3A (GRIN3A) ligand-binding domain; NR3A LBD differential scanning fluorimetry, Tm shift; 0% = protein alone, 100% = glycine-bound protein; Tm shift relative to glycine control, % at 25 µM; 340,000 tested, 2.5% active; AID 1259313, 2017;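 active = melting temperature shift of at least 10% of the positive control shift, at one fixed dose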
* = called active by the depositor; / = no result given. This is a sample that favours compounds with a hit; in the whole collection about 6.2% have one here.

SMILES	NTR1 agonist	Mot1-301 SUMO	AI-2 QS modul	Cardio protect	AHR act	NR3A LBD binder
Oc1[nH]c2ccccc2c1C1=NCCCCC1	3	-15	5	-9	62*	1
COc1ccc(C(=O)Cn2c(=N)n(C)c3ccccc32)cc1	-1	-14	9	-10	76*	1
O=C(N/N=C/c1ccc(Br)cc1)c1ccc(NC(=O)c2ccccc2)cc1	/	/	/	4	/	0
O=C(Nc1ccccc1C(=O)O)/C(=C/c1ccc(Cl)cc1Cl)NC(=O)c1ccco1	0	420	19	0	-1	-2
CCCc1cc(=O)oc2cc(C)cc(OCC(=O)NCc3ccccn3)c12	1	17	15	5	17	3
CC(=O)C1=C(O)C(=O)N(CCc2ccccc2)C1c1ccccc1[N+](=O)[O-] (stereo unspecified)	-1	-19	15	-5	49*	-2
CCOc1ccc(CC(=O)Nc2c3c(nn2C(C)(C)C)CS(=O)(=O)C3)cc1	1	-12	5	8	-2	0
Cc1nc(N=C(N)N)nc2ccccc12	0	-2	6	-2	6	-3
CC1CCN(C(=O)Cn2nnc(-c3ccc(N)cc3)n2)CC1	-1	12	22	2	-2	-1
Cc1ccc(NC(=O)Nc2ccc(Cl)c(Cl)c2)nc1	3	-6	22	0	12	12*
CCC(C)Sc1cccc(-c2nc3ccc(C)cn3c2NC2CCCCC2)c1 (stereo unspecified)	4	341*	12	-20	20	-30
CCCNC(=O)C1(C)CCCN(C(=O)c2ccccc2F)C1 (stereo unspecified)	/	/	/	0	/	/
C=CCN(CC=C)S(=O)(=O)c1ccc(NC(=S)NC(=O)C2CC2)cc1	6	3	1	-11	5	-13
CCN(CC)CCCCNc1ncc2cc(-c3cc(OC)cc(OC)c3)c(NC(=O)NC(C)(C)C)nc2n1	13	277*	9	-39	3	0
O=C(Nc1ccc(OCc2ccccc2)cc1)c1cccs1	1	-3	23	-6	-3	25*
O=C(CC1SC(=Nc2ccccc2)N(CCc2c[nH]c3ccccc23)C1=O)Nc1ccccc1F (stereo unspecified)	32	-9	4	-8	12	21*
N#CCCN/N=C(/Cc1nc2ccccc2[nH]1)c1ccc(Cl)cc1	0	27	9	/	48*	/
Cc1ccc(-c2nc(NC(=O)c3nn(C)cc3[N+](=O)[O-])sc2C)cc1	39	-18	7	-20	5	-4
O=c1[nH]c(=O)n2c(c1-c1ccccc1)OC(CBr)C2 (stereo unspecified)	/	/	/	3	/	/
COc1cc(C(=O)N/N=C/c2ccc3c(c2)c2ccccc2n3C)ccc1O	2	-32	27	43	/	38*
COc1ccc(OCC(O)CNC(=O)c2ccc(Br)cc2)cc1 (stereo unspecified)	0	-2	15	-3	4	-28
CCOC(=O)N1CCN(S(=O)(=O)c2ccc(OCC(=O)OC)c(Cl)c2)CC1	3	287*	2	7	1	5
Cc1cc(C(C)(C)C)cc(C)c1COC(=O)CN1C(=O)NC2(CCCC2)C1=O	4	-4	/	-15	-1	-1
COc1ccc(-c2cc(=O)c3cc(C)ccc3[nH]2)cc1	-1	1	18	-14	35	1
COc1ccc(Cl)cc1NS(=O)(=O)c1c(C)[nH]c(=O)[nH]c1=O	0	-26	5	4	/	1
SMILES	NTR1 agonist	Mot1-301 SUMO	AI-2 QS modul	Cardio protect	AHR act	NR3A LBD binder
O=[N+]([O-])c1ccc(N/N=C/c2sc(N3CCOCC3)nc2-c2ccccc2)c(S(=O)(=O)Nc2ccc(Cl)cc2)c1	/	/	11	-19	/	21*
Cc1[nH]n(-c2ccccc2)c(=O)c1N=Nc1ccc(Cl)cc1	0	196	18	-3	51*	-4
O=C(c1ccc(C(F)(F)F)n(Cc2ccc(Cl)cc2)c1=O)N1CCOCC1	4	-6	16	-2	0	-1
CN(C)c1ccc(C(C[N+](=O)[O-])c2c(N)n(C)c(=O)n(C)c2=O)c(F)c1C#N (stereo unspecified)	7	78	30	7	63*	0
Cc1ccc(-c2csc(NC(=O)CCCc3cccs3)n2)cc1	0	15	4	5	12	-3
Cc1nc2c(sc(=S)n2Cc2ccco2)c(=O)n1CC(=O)Nc1ccc(F)cc1	9	-3	45	-11	-2	14*
CCOc1ccc(NC(=O)NN2C(C)CCCC2C)cc1 (stereo unspecified)	1	-6	2	1	/	-1
COc1ccc(Cl)cc1C(=O)Nc1ccc(NC(C)=O)cc1	0	13	1	4	15	-13
COc1ccccc1Nc1ccc(NC(=O)c2cccc([N+](=O)[O-])c2C)cc1	2	87	29	-6	11	19*
O=C(N/N=C/C=C/c1ccccc1)c1ccncc1	-2	832	17	8	8	25*
COc1ccccc1NC(=O)CCCn1c(=S)[nH]c2ccccc2c1=O	2	3	14	2	48*	-1
COc1cc(OC)c2c(-c3ccccc3)cc(=O)oc2c1	0	319*	30	-2	2	1
O=C1CC(c2ccccc2)c2cccc(F)c21 (stereo unspecified)	2	5	21	-1	1	0
COc1cccc(N2CCN(c3ncnc4c3[nH]c3ccc(F)cc34)CC2C)c1 (stereo unspecified)	-3	79	28	-35	3	6
CN(C)CCN(C(=O)/C=C/c1cccs1)c1nc2ccc(F)cc2s1	1	-16	16	14	49*	-5
COc1ccc(-c2noc3c2-c2nc(-c4ccccc4Cl)sc2CC3)cc1	9	-14	21	-5	14	-6
Cc1cc(C)cc(N(CC(=O)NCc2ccco2)C(=O)CCC(=O)Nc2ccccn2)c1	/	/	21	2	/	17*
Cc1ccc2nc(-c3ccccc3)cc(C(=O)NCC(c3ccco3)N(C)C)c2c1 (stereo unspecified)	1	4	20	11	1	-1
CCC(C)(C)C1CCc2[nH]nc(C(=O)NCCCNC(=O)OC(C)(C)C)c2C1 (stereo unspecified)	5	-12	/	-1	0	-1
